Source: PubChem
Hits are enriched below; roughly 1.9% of the tested compounds scored in any of these assays.
PME-1 primary = blocks human protein phosphatase methylesterase 1; Q9Y570; recombinant PME-1, FP-Rh probe fluorescence polarization; inhibition, % at 5.9 µM; 320,000 compounds, 0.53% hits; AID 2130;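 active = inhibition above the campaign mean of all compounds plus 3 SD, cut at about 26% in these data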;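 note: competitive labeling of PME-1 active site by serine hydrolase directed probe; inhibitors block probe labeling so polarization falls and inhibition rises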
Fam108B counter = counter-screen for RBBP9 inhibitors: inhibitors of mouse Fam108B. inhibition, % at 9.51 µM. 300,000 compounds, 0.33% hits. recombinant Fam108B, FP-Rh probe fluorescence polarization;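 active = inhibition above the screen mean inhibition plus 3 SD, computed separately per campaign, cut at about 18% in these data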;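 note: inhibitors lower polarization as less probe binds the enzyme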
PREPL inhibitor = human PREPL enzyme inhibition | Q4J6C6 | inhibition, % at 5.96 µM | 320,000 compounds, 0.68% hits | AID 2751 | recombinant PREPL, fluorescence polarization activity-based probe; in the data active = inhibition above about 43%
LYPLA1 inh = blocks human lysophospholipase 1, a PME1 counter-screen | recombinant LYPLA1, FP-Rh probe fluorescence polarization | O75608 | inhibition, % at 5.9 µM | 320,000 compounds, 0.16% hits | AID 2174;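 active = inhibition above the mean of all tested compounds plus 3 SD, set per campaign, cut at about 14% in these data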;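 note: inhibitors block serine hydrolase probe labeling of LYPLA1 so polarization falls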
Target sequence (O75608 whole entry, looked up): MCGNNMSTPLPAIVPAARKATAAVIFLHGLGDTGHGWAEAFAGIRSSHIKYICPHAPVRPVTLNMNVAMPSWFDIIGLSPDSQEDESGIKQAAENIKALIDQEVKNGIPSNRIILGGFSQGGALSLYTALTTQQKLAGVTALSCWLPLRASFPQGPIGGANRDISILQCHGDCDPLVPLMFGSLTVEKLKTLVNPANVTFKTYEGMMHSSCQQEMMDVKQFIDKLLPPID
GSTO1 inh = GSTO1 inhibition, counter-screen for RBBP9 inhibitors; recombinant GSTO1, activity-based probe fluorescence polarization; inhibition, % at 5.96 µM; 300,000 compounds, 1.1% hits;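 active = inhibition above the campaign mean inhibition plus 3 SD, cut at about 35% in these data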
LYPLA2 counter = blocks human lysophospholipase 2, a PME1 counter-screen. recombinant LYPLA2, FP-Rh probe fluorescence polarization. O95372. inhibition, % at 5.9 µM. 320,000 compounds, 0.38% hits. AID 2177;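 active = inhibition above the screen-wide mean plus 3 SD, limit set per campaign, cut at about 26% in these data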
Target sequence (O95372 whole entry, looked up): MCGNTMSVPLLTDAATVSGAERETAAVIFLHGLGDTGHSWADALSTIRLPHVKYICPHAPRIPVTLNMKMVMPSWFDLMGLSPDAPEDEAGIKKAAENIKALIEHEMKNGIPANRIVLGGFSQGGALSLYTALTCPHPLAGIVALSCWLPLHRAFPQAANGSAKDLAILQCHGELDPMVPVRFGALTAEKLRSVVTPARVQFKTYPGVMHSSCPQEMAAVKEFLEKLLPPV
LYPLA2 confirm = LYPLA2 (human) inhibition, confirmation counter-screen; shares compounds with LYPLA2 counter; recombinant LYPLA2, FP-Rh probe fluorescence polarization; inhibition, % at 5.9 µM; 1,100 compounds, 72% hits; AID 2232;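 active = mean inhibition across replicates above the hit cutoff set in the primary screen, cut at about 26% in these data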;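 note: blocked labeling of the enzyme by serine hydrolase FP-Rh probe lowers polarization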
LYPLA2 ABPP = blocks human acyl-protein thioesterase 2 in gel ABPP; shares compounds with LYPLA2 counter; AID 652029; inhibition, % at 20 µM; 150 compounds, 30% hits; rhLYPLA2 in mouse brain proteome, gel ABPP FP-Rh;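 active = inhibition of LYPLA2 enzyme probe labeling above about 50%, limit read from the data; inactive = inhibition below that limit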;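 note: loss of FP-Rh probe labeling of the LYPLA2 gel band measured as band density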
Each line names hits and unclear results; the compound was inactive in the other large screens (follow-up assays come after a bar, where shown).

COc1ccc(CCNC(=O)c2ccc3c(c2)NC(=O)C(CSCc2cc(C)ccc2C)N3)cc1OC (stereo not given)	none
Cc1cccc(N2CCN(C(=O)Cc3ccc(-n4c(=O)[nH]c5ccsc5c4=O)cc3)CC2C)c1 (stereo not given)	none
COc1ccc2sc(-c3ccc(S(C)(=O)=O)cc3)c(-c3ccc(SC)cc3)c2c1	none (no result: PME-1 primary, Fam108B counter, LYPLA1 inh, GSTO1 inh, LYPLA2 counter)
CCOc1ccc(CN(C)c2nc(-c3cccnc3)nc3ccccc23)cc1OC	none
O=C(Nc1cccc(-c2ccc(N3CCCCC3)nn2)c1)c1ccco1	none
Cc1ccc(S(=O)(=O)N(CC(O)CN2CCOCC2)c2cc(Cl)ccc2Cl)cc1 (stereo not given)	none
CC(C)CC(CO)N1CCN(C(=O)c2ccccc2)CCC1=O (stereo not given)	none
CC(=O)c1ccc(OCc2cc(C(=O)N3CCC(c4ccncc4)CC3)no2)cc1	LYPLA2 counter 34.0 | LYPLA2 confirm 37.3
COc1ccc(/C=C2\SC(=O)N(CC(=O)Nc3cccnc3)C2=O)cc1OC	LYPLA2 counter 35 | LYPLA2 confirm 26
O=C(Nc1cccc2ncccc12)c1ccc(Br)c([N+](=O)[O-])c1	LYPLA2 counter 32.9 | LYPLA2 confirm 46.6
CSCCC1NC(=O)N(CC(=O)N2N=C(c3ccc(Cl)cc3)CC2c2ccco2)C1=O (stereo not given)	LYPLA2 counter 41.4 | LYPLA2 confirm 36.8
COC(=O)C(C)Oc1ccc(Cl)c(CN2OCC(C)(C)C2=O)c1 (stereo not given)	none
CCCCCOc1ccc(/C=C/c2c([N+](=O)[O-])c(=O)n(C)c(=O)n2C)cc1	LYPLA2 counter 68.8 | LYPLA2 confirm 52.6 | LYPLA2 ABPP inactive
COCCNc1oc(/C=C/c2ccccc2)nc1C#N	none
COc1ccc(CC(=O)Nc2cccc(-c3nnc(-c4ccc(C)cc4)o3)c2)cc1OC	LYPLA2 counter 31 | LYPLA2 confirm inactive
C=CC1=C2C=C(C3CC3)N(CC3CC3)C=C2C(=O)C(C)(OC(=O)c2ccco2)C1=O (stereo not given)	none
Cc1ncc([N+](=O)[O-])n1CC(=O)NC1CCCCCC1	LYPLA2 counter 27.9 | LYPLA2 confirm 32.6
Cc1ccc(-n2cnn(-c3ccc([N+](=O)[O-])cc3[N+](=O)[O-])c2=O)cc1	LYPLA2 counter 55.1 | LYPLA2 confirm 56.2 | LYPLA2 ABPP inactive
Cc1onc(-c2ccccc2Cl)c1C(=O)Nc1nnc(-c2ccc(F)cc2)s1	LYPLA2 counter 52.8 | LYPLA2 confirm inactive
O=C(Cc1ccc(-n2c(=O)[nH]c3ccsc3c2=O)cc1)N1CCN(c2ccc(Cl)cc2)CC1	LYPLA2 counter 31 | LYPLA2 confirm 29
O=C(c1ccc([N+](=O)[O-])cc1)N1CCOC12CCN(c1ncc(C(F)(F)F)cc1Cl)CC2	LYPLA2 counter 38.1 | LYPLA2 confirm 56.7 | LYPLA2 ABPP inactive
NC(=O)C1(N2CCCCC2)CCN(C(=O)CSc2nc3ccccc3s2)CC1	LYPLA2 counter 32.3 | LYPLA2 confirm 31.3
CCN(C(=O)COC(=O)c1ccccc1OCc1ccc(Cl)cc1)C1CCS(=O)(=O)C1 (stereo not given)	none (no result: PME-1 primary, Fam108B counter, LYPLA1 inh, GSTO1 inh, LYPLA2 counter)
c1ccc(OCCN2CCN(Cc3nc(-c4ccc5c(c4)OCO5)no3)CC2)cc1	LYPLA2 counter 25.9 | LYPLA2 confirm inactive
O=C(/C=C/c1cccc(Br)c1)N1CCN(c2cccc(C(F)(F)F)c2)CC1	none
O=C(N/N=C/c1cccc(Oc2ccc([N+](=O)[O-])cc2[N+](=O)[O-])c1)c1cncc(Br)c1	LYPLA2 counter 44.9 | LYPLA2 confirm 38.7
N#Cc1ccc(CN2CCN(CC(=O)NCCc3ccc(Cl)cc3Cl)CC2)cc1	LYPLA2 counter 27.4 | LYPLA2 confirm inactive
CCCn1c(C)cc(C(=O)COc2ccc(C)nc2[N+](=O)[O-])c1C	LYPLA2 counter 29.6 | LYPLA2 confirm inactive
C/C(=N\NC(=O)CNC(=O)C1COc2ccccc2O1)c1ccco1 (stereo not given)	none
Cc1nn(-c2ccccc2)c2sc(C(=O)OC3CCOC3=O)cc12 (stereo not given)	LYPLA2 counter 36.5 | LYPLA2 confirm 42.5
COCC(=O)N(C)C[C@H]1N[C@@](C)(C(=O)OC)[C@H]2C(=O)N(Cc3ccccc3)C(=O)[C@@H]12	none (no result: PME-1 primary, Fam108B counter, LYPLA1 inh, GSTO1 inh, LYPLA2 counter)
